The values below come from PubChem BioAssay (NCI).

The panel holds about 83,000 compounds, 20% with a hit somewhere; the sample as a whole holds those more often.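 Treatment: one concentration, 48 hours, 96-well format. Scoring: percent growth, with anything below 10 considered active.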 Unmarked numbers belong to inactive results. Calls of active or inactive are those of the source.

This experiment relates to MDA-MB-468 breast. The experiment can be described thus: NCI-60 one-dose screen, 48 h (100 = growth as untreated, 0 = no growth, -100 = all killed). Particulars: 10 µM unless noted.
In the case of `COc1ccccc1CNC(=O)C1c2ccccc2C(=O)N(CC(C)C)C1c1cccs1` (configuration not stated), the growth was 65.7%.

Turning to `O=C1COCCN1c1ccc(Nc2nc(Cl)nc(OCc3cn(Cc4ccccc4)nn3)n2)cc1`, the growth is 62.1%.

For the molecule `C=CCn1c(SCC(=O)Nc2ccc(C(=O)/C=C/c3cc(OC)c(OC)c(OC)c3)cc2)nnc1-c1cc(-c2ccc(OC)cc2)nc2ccccc12`, the growth is 103%.

As for `CCCCCc1c(C)[nH]c(/C=c2\[nH]/c(=C3/C=c4ccccc4=N3)cc2OC)c1C`, the growth was -63.8% (active).

As for `N#CC(C#N)=C(C#N)c1c[nH]c2ccccc12`, the growth is 38.8%.

In the case of `C=C(C)[C@@H]1CC[C@]2(C(=O)OCCOCCOCC[P+](c3ccccc3)(c3ccccc3)c3ccccc3)CC[C@]3(C)[C@H](CC[C@@H]4[C@@]5(C)CC[C@H](OC(=O)C(Cl)Cl)C(C)(C)[C@@H]5CC[C@]43C)[C@@H]12`, the growth is -53.7% (active).

`N#Cc1ccc(-c2ccc3c(c2)NC(=O)/C3=C\c2ccc[nH]2)cc1`: the growth was -18.2% (active).

As to `COc1ccc(-c2nc3ccc(-c4nc5ccc(N6CCN(c7ccncc7)CC6)cc5[nH]4)cc3[nH]2)cc1OC`, the growth is -46.3% (active).

As to `Nc1ccccc1SC1CC(=O)N(c2cccc3ccccc23)C1=O` (configuration not stated), the growth is 87%.

On to `O=S(=O)(NCCCNc1nccc(-c2[nH]c(-c3ccccc3)nc2-c2ccc(Cl)c(O)c2)n1)c1cccc2ccccc12`, for which the growth is 36.7%.

Regarding `CC1(c2ccc(Br)cc2)NC(=O)NC1=O` (configuration not stated), the growth is 110%.

As to `Nc1cccc(Nc2cc(S(=O)(=O)O)c(N)c3c2C(=O)c2ccccc2C3=O)c1`, the growth was 112%.
